# Assay results taken from PubChem BioAssay AID624352 (Sanford-Burnham Center for Chemical Genomics, 2012).
# The whole screen tested about 360,000 compounds, of which about 2,600 (0.72%) were called active. The full list was thinned out, with actives kept by preference. Values without a mark were called inactive.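 The calls were made as follows: active = inhibition of the luminescence signal of 40% or more relative to plate controls, in a single-dose primary screen at 18.75 µM; inactive = the rest.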
# Experiment: HIF-2a reporter inhibitors, primary screen, luminescence, 786-0 RCC cells (AID 624352)
# Conditions: 786-0 RCC cells HIF-2a reporter, luciferase luminescence, overnight; at 18.8 µM; stronger effect = higher value
row,Compound,inhibition
1,Cc1coc2cc3oc(=O)c(CCC(=O)O)c(C)c3cc12,17%
2,COc1cc(C(=O)OCC(=O)NC(C)CCc2ccccc2)cc(OC)c1OC (stereo not given),26.2%
3,O=C(/C(=C/c1cccc(Cl)c1)c1nc2ccccc2[nH]1)c1ccccc1,92.8% (active)
4,Cc1ccc(CNC(=O)COc2ccc(S(=O)(=O)NC(C)C)cc2)cc1,-0.52%
5,COc1ccc(C2=NO[C@@H]3C(=O)N(Cc4ccccc4)C(=O)[C@H]23)cc1OC,16.2%
6,Cc1cccc(OCCC(=O)Nc2cc(S(=O)(=O)N3CCCCC3)ccc2N2CCOCC2)c1,-42.8%
7,O=C(/C=C/c1ccc(Cl)c([N+](=O)[O-])c1)c1ccc(O)cc1,79% (active)
8,O=C(c1ccccc1Cl)N(Cc1ccccc1F)N1C(=O)CCCC1=O,16.7%
9,CC(C)(C)C1CCC(C(=O)Nc2cccnc2)CC1 (stereo not given),10%
10,Cc1cccc(C)c1NC(=O)CNC(=O)c1c(C)nn(-c2ccccc2)c1C,0.612%
11,COc1cccc(CNC(=O)C2CCCN(c3ncnc4c3nc3n4CCCCC3)C2)c1 (stereo not given),0.819%
12,CC(C)(O)C1=C[N+](=O)CC=C1,-0.393%
13,Cc1ccc(-c2nn(C(C)(C)C)c3ncnc(N)c23)cc1,71.5% (active)
14,CN(C)CC(C)(C)CNC(=O)c1cc(Br)cc(Br)c1O,8.3%
15,COc1ccc(C(=O)NCC(c2ccco2)N2CCc3ccccc32)cc1OC (stereo not given),23%
16,CC(=O)c1cccc(-c2cnc3c(NC=O)cc(-c4ccc(N(C)C)cc4)cn23)c1,-15.5%
17,Fc1ccc(CNc2nc3ccccc3n3nnnc23)cc1,-134%
18,Cc1cc(CNC(=O)C2CCC(=O)N(CCc3ccc(Cl)cc3)C2)no1 (stereo not given),-9.67%

row,Compound,inhibition
1,CCOC(=O)c1sc(/N=C/C2=C(O)CC(C)(C)CC2=O)c(C(=O)OCC)c1C,-268%
2,CCc1ccc(CNC(=O)C2CCN(c3nnc(C)c4c(C)n(-c5ccc(C)cc5)nc34)CC2)cc1,54.1% (active)
3,Cc1ccc(Cl)c(OCC(=O)NN2CCN(C)CC2)c1,13.6%
4,CN(CCc1ccccc1)C(=O)c1cccc(NC(=O)Cc2cccc(NC(=O)C3CCCN(C(=O)CCc4ccccc4)C3)c2)c1 (stereo not given),1.76%
5,COc1ccc(C)cc1-n1nnnc1SCC(=O)c1cc(C)n(Cc2ccco2)c1C,-49.1%
6,C[C@@H](NC(=O)[C@@H]1Cc2ccccc2CN1)C(=O)NC1CCCC1,-3.06%
7,O=C(CCc1ccccc1)NNc1ccc(F)cc1,5.59%
8,O=C(CN1C(=O)c2ccccc2S1(=O)=O)N1CCc2ccccc21,82.3% (active)
9,Cc1sc(NC(=S)NC(=O)c2cccs2)nc1-c1ccc(CC(C)C)cc1,-5.06%
10,O=C(/C=C/c1ccc([N+](=O)[O-])o1)NNC(=O)c1ccc(F)cc1,30.1%
11,O=C(NCCc1c[nH]c2ccc(Cl)cc12)c1ccc([N+](=O)[O-])cc1,-9.18%
12,O=C(CCCn1c(=O)oc2ccccc21)Nc1cccnc1,2.59%
13,CCCNC(=O)C1(C)CCCN(Cc2c(C)nn(-c3ccccc3)c2C)C1 (stereo not given),6.85%
14,Cc1coc2c(O)cc3c(c12)OC1(N2CCCCC2)C(=O)NCCCC31 (stereo not given),56.7% (active)
15,O=C(Nc1ccccc1Cl)/C(Cl)=C(\Cl)S(=O)c1ccccc1 (stereo not given),95.4% (active)
16,Cc1cc(C)c(NC(=O)c2oc3ccccc3c2COc2ccccc2)c(C)c1,1.23%
17,O=C(Nc1ccc2c(c1)OCO2)C1CC(c2c(F)cccc2Cl)=NO1 (stereo not given),-228%
